Measurements: the supplement of paper PMC10646978
± gives the standard deviation.

How the values were obtained:
Conditions in all cases: modulator concentration 10 µM
[1] = system: RAW-Dual (murine macrophage reporter line); experiment: NF-kB reporter (SEAP) activity fold change vs agonist alone; higher = enhanced NF-kB activity
Summary of the method: (§1)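 Compound reached 10 μM final in each well by pin transfer, onto RAW-Dual murine macrophage reporter cells seeded at 50 000 per well in 384-well plates. After 1 hour at 37 °C, the cells were stimulated overnight with a PRR agonist. SEAP in the supernatant was read with QUANTI-Blue at 620 nm absorbance for NF-κB, and Lucia luciferase was read with QUANTI-Luc luminescence for IRF. Each signal was turned into fold change against the mean agonist-only control on the same plate, and two replicate plates were averaged with propagated errors.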

[2] = system: RAW-Dual (murine macrophage reporter line); experiment: IRF reporter (Lucia luciferase) activity fold change vs agonist alone; higher = enhanced IRF activity
Summary of the method: as §1

[3] = system: RAW-Dual (murine macrophage reporter line); experiment: viability score (confluency relative to resting cells, overnight) (fraction); higher = more viable, active = viable (0.7 or more)
Summary of the method: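 Two confluency masks, generated with IncuCyte software over all imaged wells, were applied to IncuCyte images of RAW-Dual macrophages. The cells, in 384-well plates, had been exposed overnight to 10 μM final compound. The viability score is confluency as a fraction of resting cells, and a compound met the cutoff only with both masks above 70% of resting cells.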

[4] = agonist: CpG ODN 1826 0.5 ug/mL

SMILES | NF-kB reporter [1, 4] | NF-kB reporter ([1]; agonist: LPS 0.1 ug/mL) | NF-kB reporter ([1]; agonist: MPLA […]) | IRF reporter ([2]; agonist: 3'3'-cGAMP 10 ug/mL) | IRF reporter ([2]; agonist: LPS 0.1 ug/mL) | IRF reporter ([2]; agonist: MPLA […]) | viability score [3]
CC1CC(=O)C2=C(C1)OC(N)=C(C#N)C2c1ccc(Br)cc1 (centres undefined) | 0.847 ± 0.088 | 0.91 ± 0.17 | 1 ± 0.056 | 0.782 ± 0.096 | 0.904 ± 0.04 | 0.731 ± 0.12 | 0.994 (active)
CCCCCN(CCCCC)C(=O)C(CCC(=O)[O-])NC(=O)c1ccc(Cl)c(Cl)c1 (centres undefined) [Prestw-915] | 1.02 ± 0.064 | 0.954 ± 0.096 | 0.901 ± 0.064 | 1.1 ± 0.073 | 1.55 ± 0.17 | 1.29 ± 0.14 | 0.832 (active)
COC(=O)CCS(=O)(=O)c1ccc2ccccc2c1 | 0.886 ± 0.055 | 1.01 ± 0.1 | 1.05 ± 0.091 | 1.08 ± 0.059 | 1.31 ± 0.16 | 1.06 ± 0.095 | 0.995 (active)
O=C(O)C=Cc1cccc(NS(=O)(=O)C=Cc2ccccc2)c1 | 1.06 ± 0.094 | 0.968 ± 0.084 | 1.33 ± 0.19 | 0.956 ± 0.07 | 1.29 ± 0.28 | 1.34 ± 0.28 | 1.02 (active)
O=c1[nH]cnc2scc(-c3ccc(Br)cc3)c12 | 0.924 ± 0.067 | 1.08 ± 0.073 | 1.03 ± 0.061 | 1.14 ± 0.042 | 1.65 ± 0.13 | 1.29 ± 0.16 | 0.975 (active)
Cc1ccc(CNC(=O)C(=O)NC2CCCCC2)cc1 | 1 ± 0.094 | 0.956 ± 0.11 | 0.963 ± 0.091 | 0.97 ± 0.025 | 1.46 ± 0.2 | 1.11 ± 0.21 | 1.01 (active)
Nc1ncnc2c1ncn2C1CC(O)C(CO)O1 (centres undefined) | 0.992 ± 0.08 | 0.875 ± 0.065 | 1.12 ± 0.11 | 1.12 ± 0.039 | 1.29 ± 0.18 | 1.35 ± 0.26 | 1.05 (active)
O=C(CCCc1ccccc1)NCC1(O)CCCC1 | 0.858 ± 0.079 | 0.968 ± 0.078 | 0.867 ± 0.049 | 0.968 ± 0.05 | 0.977 ± 0.061 | 0.917 ± 0.23 | 1.01 (active)
O=c1cc(CO)occ1O | 0.97 ± 0.075 | 0.901 ± 0.076 | 1.06 ± 0.11 | 1.04 ± 0.041 | 1.28 ± 0.12 | 1.33 ± 0.19 | 1.03 (active)
CC(=O)N1CCN(c2ccc(OCC3COC(Cn4ccnc4)(c4ccc(Cl)cc4Cl)O3)cc2)CC1 (centres undefined) | 0.669 ± 0.058 | 1.1 ± 0.085 | 1.08 ± 0.023 | 1.07 ± 0.059 | 1.14 ± 0.12 | 1.18 ± 0.11 | 0.92 (active)
CC(C)(C)n1cnc2cc(N=Cc3ccc(Cl)cc3)ccc21 | 1.21 ± 0.14 | 1.01 ± 0.12 | 1.4 ± 0.055 | 0.888 ± 0.059 | 0.805 ± 0.048 | 0.996 ± 0.1 | 1 (active)
CN(C)c1nc(CNS(C)(=O)=O)nc(N2CCCCC2)n1 | 1 ± 0.092 | 1.08 ± 0.091 | 1.03 ± 0.044 | 0.991 ± 0.044 | 1.03 ± 0.071 | 0.965 ± 0.21 | 1 (active)
CC(O)(P(=O)(O)O)P(=O)(O)O | 0.76 ± 0.033 | 0.997 ± 0.1 | 1.08 ± 0.079 | 0.956 ± 0.069 | 1.14 ± 0.27 | 1.26 ± 0.4 | 0.98 (active)
CSc1nnc(CSc2nc(C)cc(C)n2)n1-c1cccc(C(F)(F)F)c1 | 0.958 ± 0.041 | 0.862 ± 0.071 | 1.17 ± 0.07 | 0.961 ± 0.053 | 1.36 ± 0.34 | 1.37 ± 0.44 | 0.953 (active)
COc1cc(C=Nc2ccc(-c3ccc(N=Cc4cc(OC)c(OC)cc4[N+](=O)[O-])cc3)cc2)c([N+](=O)[O-])cc1OC | 0.742 ± 0.19 | 1.02 ± 0.065 | 1.02 ± 0.1 | 0.769 ± 0.1 | 1.03 ± 0.084 | 1.01 ± 0.41 | 1.01 (active)
CCOc1ccc(C(CN)N2CCOCC2)cc1 (centres undefined) | 1.07 ± 0.048 | 0.934 ± 0.079 | 1.08 ± 0.075 | 0.943 ± 0.046 | 1.33 ± 0.28 | 1.29 ± 0.44 | 0.941 (active)
C[C@@H]1CCN(C(=O)CC#N)C[C@@H]1N(C)c1ncnc2[nH]ccc12 | 1.14 ± 0.15 | 0.694 ± 0.24 | 0.824 ± 0.064 | 0.337 ± 0.022 | 0.473 ± 0.098 | 0.654 ± 0.082 | 0.992 (active)
Nc1ncn(C2OC(CO)C(O)C2O)c(=O)n1 (centres undefined) | 2.76 ± 0.66 | 1.35 ± 0.075 | 4.3 ± 0.27 | 0.541 ± 0.026 | 0.728 ± 0.099 | 0.714 ± 0.085 | 0.808 (active)
O=C(c1ccc(F)cc1)C1CCN(CCn2c(=O)[nH]c3ccccc3c2=O)CC1 | 0.477 ± 0.028 | 0.956 ± 0.1 | 1.34 ± 0.072 | 1.47 ± 0.068 | 1.21 ± 0.19 | 1.45 ± 0.34 | 0.314 (inactive)
COc1ccc(OC)c(CN2CCCC(O)C2)c1 (centres undefined) | 1.19 ± 0.075 | 1.01 ± 0.081 | 0.942 ± 0.027 | 0.963 ± 0.055 | 1.07 ± 0.061 | 1.06 ± 0.1 | 1 (active)
CCOC(=O)CN1CCOCCOCCN(CC(=O)OCC)CCOCCOCC1 | 0.937 ± 0.078 | 0.971 ± 0.061 | 0.957 ± 0.067 | 0.974 ± 0.052 | 1.23 ± 0.088 | 1.02 ± 0.1 | 1.01 (active)
CC(Oc1ccc(Cl)cc1)C(=O)NCc1cccnc1 (centres undefined) | 1.2 ± 0.11 | 0.981 ± 0.12 | 0.989 ± 0.096 | 1.05 ± 0.026 | 1.31 ± 0.17 | 1.17 ± 0.12 | 1.01 (active)
COc1cccc(-c2cc(C(=O)N3CCC(Oc4cc(C)n(C)c(=O)c4)CC3)n(C)n2)c1 | 1.01 ± 0.11 | 0.994 ± 0.1 | 0.983 ± 0.06 | 0.991 ± 0.059 | 0.964 ± 0.066 | 0.938 ± 0.085 | 1 (active)
OCCN1CCN(C(c2cccs2)c2ccc3cccnc3c2O)CC1 (centres undefined) | 1.95 ± 0.14 | 0.699 ± 0.036 | 0.66 ± 0.048 | 0.759 ± 0.049 | 0.332 ± 0.027 | 0.26 ± 0.021 | 0.155 (inactive)
CN1CCC(=C2c3ccccc3CCc3sccc32)CC1.O=C(O)CC(O)C(=O)O | 0.574 ± 0.054 | 0.705 ± 0.035 | 0.868 ± 0.094 | 0.692 ± 0.036 | 1.09 ± 0.073 | 1 ± 0.12 | 0.385 (inactive)
N[C@H](Cc1ccccc1)C(=O)O | 0.958 ± 0.074 | 1.05 ± 0.052 | 0.958 ± 0.025 | 0.895 ± 0.076 | 0.988 ± 0.049 | 1.11 ± 0.14 | 1 (active)
Cl.OC(CCN1CCCCC1)(c1ccccc1)C1CCCCC1 (centres undefined) | 0.338 ± 0.034 | 1.01 ± 0.081 | 1.11 ± 0.075 | 1.03 ± 0.058 | 1.11 ± 0.19 | 1.08 ± 0.34 | 1.01 (active)
